Measurements: PubChem BioAssay (EPA / NIEHS)
Inconclusive results are not listed. Active and inactive are the calls of the source. Rule for the calls, unless noted: active = hit-call score of the fitted dose curve at least 0.9, where 1 is the maximum; inconclusive = response in the unintended direction; inactive = score below 0.9.

Experiments:
[1] = TOX21_p53_BLA_p2_viability: Viability Assessment in the Tox21 HCT-116 p53 Agonism Beta-lactamase Assay, Phase 2 (AID 2283591);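 note: actives lower the ATP signal meaning cytotoxicity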
Outline: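 HCT-116 p53-bla cells (4000/well) rested 5 h at 37C, then received compounds in DMSO (217-fold dilution) for 16 h at 37C, 5% CO2. After the CCF4 read, CellTiter-Glo was added; ATP luminescence was read after 30 min at room temperature.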

[2] = target: Cellular tumor antigen p53 (Homo sapiens) (UniProt P04637); experiment: TOX21_p53_BLA_p2_ratio: Tox21 HCT-116 p53 Agonism Beta-lactamase Assay, Ratio, Phase 2 (AID 2283592)
Chain of Cellular tumor antigen p53 (Homo sapiens) (P04637 whole entry, looked up): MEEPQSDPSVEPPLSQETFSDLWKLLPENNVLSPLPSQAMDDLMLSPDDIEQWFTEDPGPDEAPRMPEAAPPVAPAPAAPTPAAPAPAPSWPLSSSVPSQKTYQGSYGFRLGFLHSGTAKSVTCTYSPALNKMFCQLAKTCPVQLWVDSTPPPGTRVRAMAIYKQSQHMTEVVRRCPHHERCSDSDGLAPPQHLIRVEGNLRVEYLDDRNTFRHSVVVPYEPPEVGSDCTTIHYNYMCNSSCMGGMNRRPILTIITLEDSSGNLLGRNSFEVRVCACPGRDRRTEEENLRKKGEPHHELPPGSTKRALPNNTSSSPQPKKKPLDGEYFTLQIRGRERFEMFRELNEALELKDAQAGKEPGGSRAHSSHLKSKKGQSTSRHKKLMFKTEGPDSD
Outline: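 First, HCT116 reporter cells settle for 5 h at 37C. Next, DMSO compound solutions are pinned in (217-fold dilution) and left 16 h. Finally, CCF4-AM substrate is loaded 2 h at room temperature and the 460/530 nm ratio read.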

[3] = TOX21_p53_BLA_p3_viability: Viability Assessment in the Tox21 HCT-116 p53 Agonism Beta-lactamase Assay, Phase 3 (AID 2283593);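 note: cells exposed to compound for 16 h before reading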
Outline: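 HCT-116 cells (4000/well) rested 5 h at 37C, then got DMSO compounds by pin tool (217-fold dilution) for 16 h at 37C, 5% CO2. After the bla read, CellTiter-Glo was added and luminescence read at 30 min, room temperature.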

[4] = TOX21_p53_BLA_p4_viability: Viability Assessment in the Tox21 HCT-116 p53 Agonism Beta-lactamase Assay, Phase 4 (AID 2283597);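 note: hits lower the luminescence signal meaning cytotoxicity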
Outline: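 4000 HCT116 cells per well; 5 h attachment; compounds from DMSO, 217-fold dilution; 16 h at 37C. Then CCF4-AM, 2 h RT, followed by CellTiter-Glo, 30 min RT, luminescence. Decrease = cytotoxicity.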

[5] = target: Cellular tumor antigen p53 (Homo sapiens) (UniProt P04637); experiment: TOX21_p53_BLA_p5_ratio: Tox21 HCT-116 p53 Agonism Beta-lactamase Assay, Ratio, Phase 5 (AID 2283599)
Outline: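 HCT-116 cells carrying a p53-inducible beta-lactamase reporter were seeded at 4000 cells/well and dosed after 5 h with compound in DMSO (217-fold dilution). After 16 h at 37C, CCF4-AM substrate was added for 2 h, and the 460/530 nm emission ratio was scored as gain-of-signal versus DMSO.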

[6] = TOX21_p53_BLA_p5_viability: Viability Assessment in the Tox21 HCT-116 p53 Agonism Beta-lactamase Assay, Phase 5 (AID 2283600)
Outline: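 Decreased CellTiter-Glo luminescence denotes lost viability. Exposure: 16 h at 37C, 5% CO2, with compounds from DMSO stocks diluted 217-fold in wells of 4000 cells.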

[7] = target: Cellular tumor antigen p53 (Homo sapiens) (UniProt P04637); experiment: TOX21_p53_BLA_p4_ratio: Tox21 HCT-116 p53 Agonism Beta-lactamase Assay, Ratio, Phase 4 (AID 2283601)
Outline: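 HCT116 cells carrying an inducible beta-lactamase reporter were plated at 4000 cells/well, rested 5 h, then exposed to compounds in DMSO (217-fold dilution) for 16 h at 37C. CCF4-AM substrate was loaded 2 h at room temperature; 460/530 nm emission ratio scored gain-of-signal versus DMSO.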

[8] = target: Thyroid hormone receptor alpha (Rattus norvegicus) + Thyroid hormone receptor beta (Rattus norvegicus) (UniProt P18113+P63059); experiment: TOX21_TR_LUC_GH3_Antagonist_Followup: Tox21 GH3 Thyroid Hormone Receptor Antagonism Luciferase Follow-Up Assay (AID 2283942)
Outline: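 In a GH3 luciferase reporter line, test chemicals spanning 92 uM to 5nM final are co-incubated 24 h with 1.0 nM T3. Activity is expressed as relative luminescence units and analysed relative to DMSO.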

[9] = target: THRA (gene 7067) (UniProt P10827); experiment: TOX21_TRA_COA_Antagonist_Followup_ratio: Tox21 Thyroid Hormone Receptor alpha Antagonism through Coactivator Recruitment Follow-Up Assay, Ratio (AID 2283953)
Chain of THRA (gene 7067) (P10827 whole entry, looked up, the tested form may be a part): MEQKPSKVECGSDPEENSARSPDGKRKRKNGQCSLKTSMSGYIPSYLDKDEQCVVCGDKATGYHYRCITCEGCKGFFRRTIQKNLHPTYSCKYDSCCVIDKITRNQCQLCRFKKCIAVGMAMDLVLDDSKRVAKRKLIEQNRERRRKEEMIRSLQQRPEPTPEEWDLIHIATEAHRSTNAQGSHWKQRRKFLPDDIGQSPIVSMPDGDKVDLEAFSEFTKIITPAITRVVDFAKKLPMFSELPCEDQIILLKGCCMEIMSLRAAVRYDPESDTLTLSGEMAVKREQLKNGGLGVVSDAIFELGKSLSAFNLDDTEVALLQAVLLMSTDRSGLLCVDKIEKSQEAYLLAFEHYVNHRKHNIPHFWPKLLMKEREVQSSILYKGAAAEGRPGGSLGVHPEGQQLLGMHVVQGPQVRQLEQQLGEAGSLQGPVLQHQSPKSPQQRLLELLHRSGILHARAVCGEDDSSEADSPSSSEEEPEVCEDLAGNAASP
Outline: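 GST-TRα LBD 2.5 nM, BSA 0.10%, + cpd; then FITC-SRC-2 peptide 200 nM + Tb-anti-GST Ab 2 nM. TR-FRET ratio 520/495 nm. Norm: DMSO = 0%, T3 = 100%.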

[10] = target: THRB (gene 7068) (UniProt P10828); experiment: TOX21_TRB_BLA_Antagonist_Followup_ratio: Tox21 Thyroid Hormone Receptor beta Antagonism Beta-lactamase (BLA) Follow-Up Assay, Ratio (AID 2283958)
Chain of THRB (gene 7068) (P10828 whole entry, looked up, the tested form may be a part): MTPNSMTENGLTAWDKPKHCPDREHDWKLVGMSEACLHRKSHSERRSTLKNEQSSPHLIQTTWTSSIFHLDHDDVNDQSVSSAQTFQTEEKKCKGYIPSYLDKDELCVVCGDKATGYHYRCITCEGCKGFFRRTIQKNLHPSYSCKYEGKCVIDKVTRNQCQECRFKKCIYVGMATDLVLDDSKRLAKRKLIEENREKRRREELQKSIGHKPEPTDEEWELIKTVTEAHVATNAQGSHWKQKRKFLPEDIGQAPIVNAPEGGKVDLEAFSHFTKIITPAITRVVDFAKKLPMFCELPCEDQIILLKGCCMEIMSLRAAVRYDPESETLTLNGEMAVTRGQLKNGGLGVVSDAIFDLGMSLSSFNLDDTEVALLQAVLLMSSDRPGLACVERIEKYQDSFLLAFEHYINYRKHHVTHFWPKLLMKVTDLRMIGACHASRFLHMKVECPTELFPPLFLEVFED
Outline: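 Cells were plated and allowed to attach for 5 h, then dosed with compounds in DMSO at 11 concentrations for 18 h at 37C. Beta-lactamase reporter activity was measured via CCF4-AM FRET as the 460:530 nm ratio.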

[11] = TOX21_TRB_BLA_Antagonist_Followup_viability: Viability Assessment in the Tox21 Thyroid Hormone Receptor beta Antagonism Beta-lactamase (BLA) Follow-Up Assay (AID 2283961)
Outline: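 HEK293T cells with GAL4-human TRβ LBD and UAS-bla reporter, 3,000 cells/well in 2% charcoal-stripped FBS medium; 11-point concentrations in triplicate, 18 h at 37C. Viability from ATP by CellTiter-Glo luminescence, 30 min RT, same plates.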

[12] = target: THRB (gene 7068) (UniProt P10828); experiment: TOX21_TRB_COA_Antagonist_Followup_ratio: Tox21 Thyroid Hormone Receptor beta Antagonism through Coactivator Recruitment Follow-Up Assay, Ratio (AID 2283967)
Outline: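 Coactivator (SRC-2) recruitment to purified GST-TRβ ligand-binding domain is monitored by terbium-to-fluorescein energy transfer, emission ratio 520:495 nm. DMSO wells define 0% and T3 wells 100% activity.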

[13] = TOX21_PR_BLA_Followup_Agonist_viability: Viability Assessment in the Tox21 HEK293 Progesterone Receptor (PR) Agonism Beta-lactamase Follow-Up Assay (AID 2283935);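 note: signal loss means lower viability so actives are cytotoxic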
Outline: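 Cells were plated in medium with 2% charcoal-stripped FBS and rested 6 hr. Compounds in DMSO were then added for 16 hr at 37C, followed by the FRET substrate step and CellTiter-Glo luminescence after 30 min.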

[14] = TOX21_PR_BLA_Followup_Antagonist_viability: Viability Assessment in the Tox21 HEK293 Progesterone Receptor (PR) Antagonism Beta-lactamase Follow-Up Assay (AID 2283936);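 note: cells exposed to compound with R5020 agonist for 16 h; hits lower the luminescence signal meaning cytotoxicity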
Outline: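 PR-UAS-bla HEK293T cells in medium with 2% charcoal-stripped FBS were treated with compounds plus R5020 for 16 hr at 37C. After the beta-lactamase read, CellTiter-Glo was added to the same wells and luminescence read after 30 min at room temperature.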

[15] = target: PGR (gene 5241) (UniProt P06401); experiment: TOX21_PR_LUC_Followup_Agonist: Tox21 HEK293 Progesterone Receptor (PR) Agonism Luciferase Follow-Up Assay (AID 2283937; active = hit-call score of the fitted dose curve at least 0.9, where 1 is the maximum; inactive = score below 0.9)
Chain of PGR (gene 5241) (P06401 whole entry, looked up): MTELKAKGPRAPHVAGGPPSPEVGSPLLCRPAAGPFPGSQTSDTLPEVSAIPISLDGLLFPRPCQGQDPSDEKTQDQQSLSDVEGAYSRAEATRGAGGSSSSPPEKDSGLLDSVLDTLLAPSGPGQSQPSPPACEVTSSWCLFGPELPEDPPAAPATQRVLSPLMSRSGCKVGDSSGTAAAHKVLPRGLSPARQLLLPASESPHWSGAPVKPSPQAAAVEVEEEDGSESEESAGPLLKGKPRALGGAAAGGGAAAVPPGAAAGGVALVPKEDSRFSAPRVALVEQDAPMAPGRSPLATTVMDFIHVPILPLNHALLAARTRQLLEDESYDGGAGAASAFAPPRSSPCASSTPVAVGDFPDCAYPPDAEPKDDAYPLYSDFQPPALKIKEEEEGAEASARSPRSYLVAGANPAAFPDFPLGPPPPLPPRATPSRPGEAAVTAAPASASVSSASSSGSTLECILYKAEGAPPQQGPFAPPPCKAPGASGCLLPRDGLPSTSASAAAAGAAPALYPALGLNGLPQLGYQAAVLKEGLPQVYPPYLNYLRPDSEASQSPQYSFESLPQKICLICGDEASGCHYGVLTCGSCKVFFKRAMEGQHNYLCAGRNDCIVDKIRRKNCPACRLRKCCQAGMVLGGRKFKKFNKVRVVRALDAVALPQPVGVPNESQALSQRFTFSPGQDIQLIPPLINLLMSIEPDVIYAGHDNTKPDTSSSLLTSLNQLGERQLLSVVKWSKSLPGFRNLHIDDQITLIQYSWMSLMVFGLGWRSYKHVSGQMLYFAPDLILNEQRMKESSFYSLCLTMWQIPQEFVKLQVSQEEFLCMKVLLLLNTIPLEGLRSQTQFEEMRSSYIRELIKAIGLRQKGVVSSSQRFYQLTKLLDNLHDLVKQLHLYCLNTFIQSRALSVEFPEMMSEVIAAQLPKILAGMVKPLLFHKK
Outline: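 Seed HEK293-PR-A-luc cells, wait 5 h, add compounds in DMSO, incubate 16 h at 37C, add ONE-Glo, read luminescence after 30 min. Activity is increase over DMSO controls; run with a viability counter-screen.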

[16] = target: PGR (gene 5241) (UniProt P06401); experiment: TOX21_PR_LUC_Followup_Antagonist: Tox21 HEK293 Progesterone Receptor (PR) Antagonism Luciferase Follow-Up Assay (AID 2283938);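 note: curve fitted upward as signal gain over DMSO baseline despite antagonist label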
Outline: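 HEK293-PR-A-luc cells, 3,000/well, preincubated 5 h at 37C before compound addition in DMSO; 16 h compound exposure at 37C. ONE-Glo luciferase luminescence read after 30 min at room temperature, fitted relative to DMSO baseline.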

[17] = TOX21_PR_LUC_Followup_Antagonist_viability: Viability Assessment in the Tox21 HEK293 Progesterone Receptor (PR) Antagonism Luciferase Follow-Up Assay (AID 2283940)
Outline: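 HEK293-PR-A-luc, 3,000 cells/well; 5 h at 37C/0% CO2; compound pin transfer; 16 h incubation; CellTiter-Glo ATP luminescence, signal loss = cytotoxicity.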

[18] = TOX21_PR_LUC_Followup_Agonist_viability: Viability Assessment in the Tox21 HEK293 Progesterone Receptor (PR) Agonism Luciferase Follow-Up Assay (AID 2283941);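 note: loss of signal means cytotoxicity so actives lower viability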
Outline: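 Multiplexed viability endpoint of the PR agonist luciferase follow-up: HEK293-PR-A-luc cells treated 16 h at 37C, with viability scored as decrease in CellTiter-Glo ATP signal.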

Measured: AC50

Cc1c(Nc2ncccc2C(=O)O)cccc1C(F)(F)F
not listed: [13] | [14] | [15] | [16] | [17] | [18]
inactive: all other assays above

CCCC1([C@H](O)C/C=C/[C@H]2[C@H](O)CC(=O)[C@@H]2CCCCCCC(=O)OC)CCC1
active: [4] 36.3 µM
inactive: [1] | [2] | [3] | [5] | [6] | [7]

Cc1c(O)c(=O)ccn1C
inactive: [1] | [2] | [3] | [4] | [5] | [6] | [7]

CCCCCCCCCCCC(=O)OC[C@@H](O)[C@H]1OC[C@H](OCCO)[C@H]1OCCO
inactive: [1] | [2] | [3] | [4] | [5] | [6] | [7]

COC(=O)C1=C(C)NC(C)=C(C(=O)OCCN2CCN(C(c3ccccc3)c3ccccc3)CC2)C1c1cccc([N+](=O)[O-])c1 (stereo not given)
active: [16] 23 µM
not listed: [8] | [9] | [10] | [11] | [12]
inactive: all other assays above

C=CCN1C[C@H](C(=O)N(CCCN(C)C)C(=O)NCC)C[C@@H]2c3cccc4[nH]cc(c34)C[C@H]21
inactive: [1] | [2] | [3] | [4] | [5] | [6] | [7]

Nc1nc(-c2ccccc2)c(Br)c(=O)[nH]1
inactive: [1] | [2] | [3] | [4] | [5] | [6] | [7]

CCOc1ccc(N=Nc2ccc(N)cc2N)cc1
inactive: [1] | [2] | [3] | [4] | [5] | [6] | [7]

CCCCCCCCCCCCCCCC[N+](C)(C)CCN(Cc1ccc(OC)cc1)c1ncccn1
active: [4] 17.3 µM
inactive: [1] | [2] | [3] | [5] | [6] | [7]

Cc1cc(-c2ccc(N=Nc3ccc4c(S(=O)(=O)O)cc(S(=O)(=O)O)c(N)c4c3O)c(C)c2)ccc1N=Nc1ccc2c(S(=O)(=O)O)cc(S(=O)(=O)O)c(N)c2c1O
inactive: [1] | [2] | [3] | [4] | [5] | [6] | [7]

CCOC(=O)NNc1ccc(N(CC)CC(C)O)nn1 (stereo not given)
inactive: [1] | [2] | [3] | [4] | [5] | [6] | [7]

CC(=O)NO
inactive: [1] | [2] | [3] | [4] | [5] | [6] | [7]
